In PubChem BioAssay AID1159580 (chemical genetic matrix, 2015):
The whole screen tested about 5,500 compounds, of which about 2,000 (36%) were called active. Another 18% or so got no clear call; they are omitted. Rule as the data show it: active = normalized growth mostly below about 0.91 (no sharp cut-off); inconclusive = no clear call, values can overlap the other calls; inactive = mostly above about 0.92. Some of the results follow.

Test: chemical genetic growth profiling, strain panel (AID 1159580);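 also: tested at 20 µM; growth read once vehicle control cultures reached saturation at 30 °C; 1 = growth at the plate median or of vehicle wells; lower values mean less growth of the strain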
Conditions: growth OD

Measured: normalized growth

Cc1cc(OC(=O)c2c(C)cc(OC(=O)c3c(C)cc(O)cc3O)cc2O)cc(O)c1C(=O)O
inactive: S. cerevisiae deletion strains, locus YAL013W, strain DEP1, stronger effect = lower value 1.02 | S. cerevisiae deletion strains, locus YBR021W, strain FUR4, stronger effect = lower value 0.985 | S. cerevisiae deletion strains, locus YBR229C, strain ROT2, stronger effect = lower value 1.03 | S. cerevisiae deletion strains, locus YCL029C, strain bik1, stronger effect = lower value 0.973 | S. cerevisiae deletion strains, locus YDL035C, strain GPR1, stronger effect = lower value 0.997 | S. cerevisiae deletion strains, locus YDL074C, strain BRE1, stronger effect = lower value 1.01 | S. cerevisiae deletion strains, locus YDL101C, strain DUN1, stronger effect = lower value 1.02 | S. cerevisiae deletion strains, locus YDL134C, strain PPH21, stronger effect = lower value 1.03 | S. cerevisiae deletion strains, locus YDL185W, strain tfp1, stronger effect = lower value 0.99 | S. cerevisiae deletion strains, locus YDL192W, strain arf1, stronger effect = lower value 0.979 | S. cerevisiae deletion strains, locus YDR101C, strain arx1, stronger effect = lower value 0.971 | S. cerevisiae deletion strains, locus YDR150W, strain NUM1, stronger effect = lower value 1.03 | S. cerevisiae deletion strains, locus YDR162C, strain NBP2, stronger effect = lower value 0.998 | S. cerevisiae deletion strains, locus YDR318W, strain mcm21, stronger effect = lower value 0.967 | S. cerevisiae deletion strains, locus YDR388W, stronger effect = lower value 0.992 | S. cerevisiae deletion strains, locus YDR502C, strain sam2, stronger effect = lower value 0.991 | S. cerevisiae deletion strains, locus YER110C, stronger effect = lower value 0.986 | S. cerevisiae deletion strains, locus YER155C, strain BEM2, stronger effect = lower value 1.03 | S. cerevisiae deletion strains, locus YER167W, strain BCK2, stronger effect = lower value 1 | S. cerevisiae deletion strains, locus YGL078C, strain dbp3, stronger effect = lower value 1 | S. cerevisiae deletion strains, locus YGL086W, strain mad1, stronger effect = lower value 0.98 | S. cerevisiae deletion strains, locus YGL248W, strain PDE1, stronger effect = lower value 1.04 | S. cerevisiae deletion strains, locus YGR078C, strain PAC10, stronger effect = lower value 1 | S. cerevisiae deletion strains, locus YGR135W, strain pre9, stronger effect = lower value 0.999 | S. cerevisiae deletion strains, locus YGR229C, strain SMI1, stronger effect = lower value 0.953 | S. cerevisiae deletion strains, locus YGR252W, strain gcn5, stronger effect = lower value 0.872 | S. cerevisiae deletion strains, locus YHR030C, strain SLT2, stronger effect = lower value 1.02 | S. cerevisiae deletion strains, locus YHR079C, strain IRE1 (second series), stronger effect = lower value 0.971 | S. cerevisiae deletion strains, locus YHR094C, strain hxt1, stronger effect = lower value 1.01 | S. cerevisiae deletion strains, locus YHR129C, strain ARP1, stronger effect = lower value 1.02 | S. cerevisiae deletion strains, locus YHR200W, strain rpn10, stronger effect = lower value 0.994 | S. cerevisiae deletion strains, locus YIL066C, strain RNR3, stronger effect = lower value 1.01 | S. cerevisiae deletion strains, locus YIL073C, strain SPO22, stronger effect = lower value 0.956 | S. cerevisiae deletion strains, locus YIL125W, strain kgd1, stronger effect = lower value 1.02 | S. cerevisiae deletion strains, locus YIR030C, strain dcg1, stronger effect = lower value 0.998 | S. cerevisiae deletion strains, locus YJL095W, strain BCK1, stronger effect = lower value 0.986 | S. cerevisiae deletion strains, locus YJL134W, strain LCB3, stronger effect = lower value 1.02 | S. cerevisiae deletion strains, locus YJL168C, strain set2, stronger effect = lower value 0.999 | S. cerevisiae deletion strains, locus YJL187C, strain SWE1 (second series), stronger effect = lower value 1.01 | S. cerevisiae deletion strains, locus YJR043C, strain POL32, stronger effect = lower value 0.981 | S. cerevisiae deletion strains, locus YJR075W, strain HOC1, stronger effect = lower value 0.979 | S. cerevisiae deletion strains, locus YKL068W, stronger effect = lower value 1 | S. cerevisiae deletion strains, locus YKL085W, strain MDH1 (second series), stronger effect = lower value 0.975 | S. cerevisiae deletion strains, locus YKL085W, strain MDH1, stronger effect = lower value 0.975 | S. cerevisiae deletion strains, locus YKL190W, strain CNB1, stronger effect = lower value 1.02 | S. cerevisiae deletion strains, locus YKR001C, strain vps1, stronger effect = lower value 0.967 | S. cerevisiae deletion strains, locus YLR039C, strain RIC1, stronger effect = lower value 0.997 | S. cerevisiae deletion strains, locus YLR058C, strain SHM2, stronger effect = lower value 1.02 | S. cerevisiae deletion strains, locus YLR102C, strain apc9, stronger effect = lower value 1.01 | S. cerevisiae deletion strains, locus YLR262C, strain YPT6, stronger effect = lower value 1 | S. cerevisiae deletion strains, locus YLR268W, strain sec22, stronger effect = lower value 0.982 | S. cerevisiae deletion strains, locus YLR330W, strain CHS5, stronger effect = lower value 1.01 | S. cerevisiae deletion strains, locus YLR342W, strain FKS1 (second series), stronger effect = lower value 0.937 | S. cerevisiae deletion strains, locus YLR371W, strain rom2, stronger effect = lower value 0.999 | S. cerevisiae deletion strains, locus YLR418C, strain cdc73, stronger effect = lower value 0.959 | S. cerevisiae deletion strains, locus YML016C, strain PPZ1, stronger effect = lower value 1.03 | S. cerevisiae deletion strains, locus YML032C, strain rad52, stronger effect = lower value 0.965 | S. cerevisiae deletion strains, locus YML124C, strain tub3, stronger effect = lower value 1.01 | S. cerevisiae deletion strains, locus YMR078C, strain ctf18, stronger effect = lower value 1 | S. cerevisiae deletion strains, locus YMR223W, strain ubp8, stronger effect = lower value 0.967 | S. cerevisiae deletion strains, locus YMR263W, strain SAP30, stronger effect = lower value 1.02 | S. cerevisiae deletion strains, locus YMR307W, strain GAS1, stronger effect = lower value 0.862 | S. cerevisiae deletion strains, locus YNL067W, strain RPL9B, stronger effect = lower value 1.01 | S. cerevisiae deletion strains, locus YNL128W, strain TEP1, stronger effect = lower value 1.04 | S. cerevisiae deletion strains, locus YNL153C, strain GIM3, stronger effect = lower value 1.02 | S. cerevisiae deletion strains, locus YNL233W, strain BNI4, stronger effect = lower value 0.995 | S. cerevisiae deletion strains, locus YNL250W, strain rad50, stronger effect = lower value 0.997 | S. cerevisiae deletion strains, locus YNL271C, strain bni1, stronger effect = lower value 0.985 | S. cerevisiae deletion strains, locus YNL298W, strain CLA4, stronger effect = lower value 0.981 | S. cerevisiae deletion strains, locus YNL307C, strain MCK1, stronger effect = lower value 0.966 | S. cerevisiae deletion strains, locus YNL322C, strain KRE1, stronger effect = lower value 1.03 | S. cerevisiae deletion strains, locus YNR052C, strain pop2, stronger effect = lower value 0.972 | S. cerevisiae deletion strains, locus YOL006C, strain TOP1, stronger effect = lower value 0.993 | S. cerevisiae deletion strains, locus YOL012C, strain htz1 0.878 | S. cerevisiae deletion strains, locus YOL147C, strain pex11, stronger effect = lower value 0.999 | S. cerevisiae deletion strains, locus YOR061W, strain CKA2, stronger effect = lower value 1.02 | S. cerevisiae deletion strains, locus YOR069W, strain VPS5, stronger effect = lower value 1.01 | S. cerevisiae deletion strains, locus YOR136W, strain idh2, stronger effect = lower value 0.982 | S. cerevisiae deletion strains, locus YOR144C, strain elg1, stronger effect = lower value 1.01 | S. cerevisiae deletion strains, locus YOR184W, strain ser1, stronger effect = lower value 0.95 | S. cerevisiae deletion strains, locus YOR316C, strain cot1, stronger effect = lower value 0.996 | S. cerevisiae deletion strains, locus YPL055C, strain LGE1, stronger effect = lower value 1.03 | S. cerevisiae deletion strains, locus YPL241C, strain CIN2, stronger effect = lower value 1.02 | S. cerevisiae deletion strains, locus YPR119W, strain clb2, stronger effect = lower value 1 | S. cerevisiae deletion strains, locus YPR141C, strain kar3, stronger effect = lower value 1.01 | S. cerevisiae deletion strains, locus YPR163C, strain tif3, stronger effect = lower value 1 | S. cerevisiae deletion strains, locus YPR167C, strain met16, stronger effect = lower value 1.01 | S. cerevisiae deletion strains, strain wtn01, stronger effect = lower value 0.994 | S. cerevisiae strains, strain wild type, stronger effect = lower value 1
active: S. cerevisiae deletion strains, locus YKL009W, strain mrt4, stronger effect = lower value 0.76
